# From the supplement of paper PMC11732987, “Enantioselective OTUD7B fragment discovery through chemoproteomics screening and high-throughput optimisation” (Communications Chemistry, 2025)
# Values without a mark were called inactive.
# Legend:
# Assay in all cases: log2 ratio of Biotin-Ahx-Ub-VS probe labelling (fragment/DMSO); higher = less target engagement (more negative = stronger competition), active = hit call of the paper (q ≤ 0.05, log2 ratio ≤ -1)
# Settings in all cases: compound concentration: 200 uM; treatment time: 3 h
# OTUD6B = target: T1, OTUD6B (UniProt Q8N6M0)
# T1 sequence (whole entry): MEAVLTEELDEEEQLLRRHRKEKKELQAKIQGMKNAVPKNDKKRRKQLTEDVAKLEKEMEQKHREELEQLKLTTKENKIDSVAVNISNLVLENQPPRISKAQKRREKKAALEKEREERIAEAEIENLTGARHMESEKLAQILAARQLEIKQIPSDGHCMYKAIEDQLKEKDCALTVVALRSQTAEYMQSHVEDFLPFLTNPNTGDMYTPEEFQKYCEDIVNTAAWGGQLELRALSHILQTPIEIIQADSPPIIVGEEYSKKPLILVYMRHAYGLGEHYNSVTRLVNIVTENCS
# Procedure, shortened: (§1)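 Fragment (200 µM) or vehicle was incubated for 3 h with triplicate HEK293T lysate samples of 495 µg, which were then treated with Biotin-Ahx-Ub-VS at 0.5 µM final for 1 h. Labelled DUBs were enriched on NeutrAvidin, digested with LysC and trypsin, and analysed by diaPASEF LC-MS/MS. Values are average log2 fragment/vehicle ratios from an unpaired t-test on global-median-normalised Spectronaut label-free quantities, using proteins with ≥2 unique peptides.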
# OTUD7B = target: T2, OTUD7B (UniProt Q6GQQ9)
# T2 sequence (whole entry): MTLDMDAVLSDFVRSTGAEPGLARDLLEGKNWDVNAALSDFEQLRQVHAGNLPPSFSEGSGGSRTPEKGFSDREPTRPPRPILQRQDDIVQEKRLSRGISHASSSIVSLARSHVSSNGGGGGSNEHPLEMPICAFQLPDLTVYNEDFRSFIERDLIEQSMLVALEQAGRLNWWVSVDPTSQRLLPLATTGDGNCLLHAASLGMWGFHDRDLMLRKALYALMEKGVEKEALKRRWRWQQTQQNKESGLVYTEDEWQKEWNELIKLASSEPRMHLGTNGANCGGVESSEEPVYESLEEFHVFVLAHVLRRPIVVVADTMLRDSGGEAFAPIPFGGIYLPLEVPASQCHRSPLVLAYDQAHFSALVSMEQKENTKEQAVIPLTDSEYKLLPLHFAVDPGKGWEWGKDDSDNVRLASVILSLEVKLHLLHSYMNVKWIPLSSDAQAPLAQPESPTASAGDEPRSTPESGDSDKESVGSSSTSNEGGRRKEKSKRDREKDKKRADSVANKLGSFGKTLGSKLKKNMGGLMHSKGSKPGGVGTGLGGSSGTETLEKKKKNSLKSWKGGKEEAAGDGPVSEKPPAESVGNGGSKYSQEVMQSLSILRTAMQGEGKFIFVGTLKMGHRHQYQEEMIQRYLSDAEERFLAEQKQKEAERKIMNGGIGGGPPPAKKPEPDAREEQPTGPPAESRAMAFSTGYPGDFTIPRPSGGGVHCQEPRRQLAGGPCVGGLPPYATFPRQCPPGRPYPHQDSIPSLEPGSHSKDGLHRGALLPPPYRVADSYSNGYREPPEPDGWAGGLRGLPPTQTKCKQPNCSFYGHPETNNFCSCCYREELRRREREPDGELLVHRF
# Procedure, shortened: as §1
# PRPF8 = PRPF8 (UniProt Q6P2Q9)
# Procedure, shortened: as §1
# PSMD7 = target: T3, PSMD7 (UniProt P51665)
# T3 sequence (whole entry): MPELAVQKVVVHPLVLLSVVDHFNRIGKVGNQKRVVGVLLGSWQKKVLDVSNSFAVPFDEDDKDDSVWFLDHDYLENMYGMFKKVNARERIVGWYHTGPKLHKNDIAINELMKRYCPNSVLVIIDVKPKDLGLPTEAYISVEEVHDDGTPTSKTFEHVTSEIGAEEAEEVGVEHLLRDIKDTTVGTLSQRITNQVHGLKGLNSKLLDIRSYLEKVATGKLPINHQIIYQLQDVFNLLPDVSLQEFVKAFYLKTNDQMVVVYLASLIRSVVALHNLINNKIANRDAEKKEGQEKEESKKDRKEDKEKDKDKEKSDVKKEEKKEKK
# Procedure, shortened: as §1
# UCHL1 = UCHL1 (UniProt P09936)
# Procedure, shortened: as §1
# UCHL3 = target: T4, UCHL3 (UniProt P15374)
# T4 sequence (whole entry): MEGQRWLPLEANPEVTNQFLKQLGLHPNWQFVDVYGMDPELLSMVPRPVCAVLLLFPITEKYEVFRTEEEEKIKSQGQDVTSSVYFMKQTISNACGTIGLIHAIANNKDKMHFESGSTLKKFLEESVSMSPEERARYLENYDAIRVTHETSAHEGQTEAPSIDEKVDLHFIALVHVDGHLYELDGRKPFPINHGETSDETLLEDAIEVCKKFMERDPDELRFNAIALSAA
# Procedure, shortened: as §1
# UCHL5 = target: T5, UCHL5 (UniProt Q9Y5K5)
# T5 sequence (whole entry): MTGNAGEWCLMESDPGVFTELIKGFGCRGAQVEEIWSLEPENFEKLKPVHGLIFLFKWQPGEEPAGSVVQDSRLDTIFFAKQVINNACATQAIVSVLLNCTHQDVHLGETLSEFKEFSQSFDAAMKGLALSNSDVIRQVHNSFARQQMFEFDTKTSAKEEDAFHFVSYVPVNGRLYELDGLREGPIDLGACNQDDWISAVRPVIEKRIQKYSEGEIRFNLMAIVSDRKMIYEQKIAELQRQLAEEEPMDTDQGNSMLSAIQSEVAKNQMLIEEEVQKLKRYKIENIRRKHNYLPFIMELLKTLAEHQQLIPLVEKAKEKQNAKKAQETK
# Procedure, shortened: as §1
# USP10 = USP10 (UniProt Q14694)
# Procedure, shortened: as §1
# USP15 = target: T6, USP15 (UniProt Q9Y4E8)
# T6 sequence (whole entry): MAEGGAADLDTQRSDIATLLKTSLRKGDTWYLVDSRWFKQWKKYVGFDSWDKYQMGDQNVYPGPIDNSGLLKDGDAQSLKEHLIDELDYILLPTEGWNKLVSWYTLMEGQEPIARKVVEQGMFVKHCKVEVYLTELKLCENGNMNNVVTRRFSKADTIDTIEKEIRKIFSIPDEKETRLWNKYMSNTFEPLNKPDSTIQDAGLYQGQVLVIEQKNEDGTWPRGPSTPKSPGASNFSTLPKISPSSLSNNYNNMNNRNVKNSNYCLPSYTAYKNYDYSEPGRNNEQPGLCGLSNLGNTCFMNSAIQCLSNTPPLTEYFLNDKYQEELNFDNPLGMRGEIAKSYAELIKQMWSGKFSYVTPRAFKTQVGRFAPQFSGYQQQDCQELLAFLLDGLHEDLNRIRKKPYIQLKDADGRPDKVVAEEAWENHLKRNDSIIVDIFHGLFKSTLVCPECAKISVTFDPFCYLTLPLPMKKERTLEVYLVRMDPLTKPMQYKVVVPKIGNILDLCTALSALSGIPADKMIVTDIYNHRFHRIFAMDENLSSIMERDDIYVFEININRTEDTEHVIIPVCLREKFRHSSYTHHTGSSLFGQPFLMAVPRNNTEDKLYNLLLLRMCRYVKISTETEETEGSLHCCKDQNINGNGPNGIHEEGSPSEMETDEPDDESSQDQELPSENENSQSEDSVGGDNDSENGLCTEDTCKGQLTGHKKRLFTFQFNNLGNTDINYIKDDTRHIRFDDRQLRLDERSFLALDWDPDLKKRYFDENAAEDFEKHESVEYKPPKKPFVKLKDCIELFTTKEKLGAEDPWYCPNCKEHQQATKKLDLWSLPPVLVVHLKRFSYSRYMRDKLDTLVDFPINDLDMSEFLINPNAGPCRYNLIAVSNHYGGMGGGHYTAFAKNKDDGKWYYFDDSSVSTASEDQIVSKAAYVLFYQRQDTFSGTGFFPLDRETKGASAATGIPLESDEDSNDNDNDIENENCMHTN
# Procedure, shortened: as §1
# USP16 = USP16 (UniProt Q9Y5T5)
# Procedure, shortened: as §1
# Chain of UCHL1 (P09936 whole entry, looked up): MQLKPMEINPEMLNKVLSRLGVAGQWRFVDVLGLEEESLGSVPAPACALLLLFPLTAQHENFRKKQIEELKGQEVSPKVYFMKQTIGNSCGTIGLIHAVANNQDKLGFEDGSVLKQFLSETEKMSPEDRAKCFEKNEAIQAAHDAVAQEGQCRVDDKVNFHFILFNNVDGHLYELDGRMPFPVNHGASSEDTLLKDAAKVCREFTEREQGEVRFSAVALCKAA
# Chain of USP16 (Q9Y5T5 whole entry, looked up): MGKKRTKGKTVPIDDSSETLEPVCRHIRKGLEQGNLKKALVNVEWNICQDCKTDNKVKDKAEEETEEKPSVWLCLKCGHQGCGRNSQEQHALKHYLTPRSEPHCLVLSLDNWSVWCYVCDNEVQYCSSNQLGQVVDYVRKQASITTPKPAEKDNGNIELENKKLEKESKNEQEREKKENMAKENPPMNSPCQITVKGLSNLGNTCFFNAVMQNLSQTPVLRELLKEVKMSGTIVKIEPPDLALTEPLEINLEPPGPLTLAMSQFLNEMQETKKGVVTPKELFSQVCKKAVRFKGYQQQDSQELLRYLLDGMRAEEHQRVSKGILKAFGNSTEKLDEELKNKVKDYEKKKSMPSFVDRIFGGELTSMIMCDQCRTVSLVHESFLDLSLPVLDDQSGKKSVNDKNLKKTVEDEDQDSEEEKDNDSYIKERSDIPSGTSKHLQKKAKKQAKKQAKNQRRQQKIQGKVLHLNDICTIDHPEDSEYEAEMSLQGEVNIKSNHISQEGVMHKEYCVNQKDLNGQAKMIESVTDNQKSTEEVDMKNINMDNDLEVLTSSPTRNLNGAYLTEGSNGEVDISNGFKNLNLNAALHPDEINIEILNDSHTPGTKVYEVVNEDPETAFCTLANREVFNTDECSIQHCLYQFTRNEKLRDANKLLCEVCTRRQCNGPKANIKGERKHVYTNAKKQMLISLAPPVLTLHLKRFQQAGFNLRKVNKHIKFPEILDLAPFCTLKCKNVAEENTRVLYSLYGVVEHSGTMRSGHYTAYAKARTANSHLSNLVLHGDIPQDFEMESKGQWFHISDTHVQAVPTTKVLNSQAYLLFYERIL
# Chain of USP10 (Q14694 whole entry): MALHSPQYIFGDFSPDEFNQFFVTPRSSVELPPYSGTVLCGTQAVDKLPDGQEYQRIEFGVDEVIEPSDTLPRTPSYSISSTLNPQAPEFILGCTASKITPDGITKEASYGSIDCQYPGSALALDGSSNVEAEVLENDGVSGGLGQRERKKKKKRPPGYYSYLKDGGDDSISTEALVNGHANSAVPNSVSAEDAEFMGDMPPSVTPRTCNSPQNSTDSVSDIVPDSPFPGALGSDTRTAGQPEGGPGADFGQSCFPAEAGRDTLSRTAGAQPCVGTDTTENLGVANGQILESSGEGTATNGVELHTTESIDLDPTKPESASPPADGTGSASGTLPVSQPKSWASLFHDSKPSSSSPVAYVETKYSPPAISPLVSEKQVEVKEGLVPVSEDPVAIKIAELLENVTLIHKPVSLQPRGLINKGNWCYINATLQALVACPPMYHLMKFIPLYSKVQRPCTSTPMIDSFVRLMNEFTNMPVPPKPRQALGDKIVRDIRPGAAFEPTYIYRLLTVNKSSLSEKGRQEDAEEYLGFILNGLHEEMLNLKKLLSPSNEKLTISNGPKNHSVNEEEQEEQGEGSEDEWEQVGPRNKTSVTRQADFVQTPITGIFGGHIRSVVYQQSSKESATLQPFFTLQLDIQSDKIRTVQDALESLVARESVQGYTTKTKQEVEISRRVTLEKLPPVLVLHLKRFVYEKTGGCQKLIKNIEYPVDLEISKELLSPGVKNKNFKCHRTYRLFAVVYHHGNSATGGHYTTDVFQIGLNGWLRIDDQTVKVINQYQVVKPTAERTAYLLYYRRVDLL
smiles,measurement,setting,value
O=C(CCl)Nc1cc(Cl)ccc1-n1cncn1,log2 ratio of Biotin-Ahx-Ub-VS probe labelling,OTUD6B,-1.04 (active)
same,log2 ratio of Biotin-Ahx-Ub-VS probe labelling,OTUD7B,-2.08 (active)
same,log2 ratio of Biotin-Ahx-Ub-VS probe labelling,PRPF8,-0.132
same,log2 ratio of Biotin-Ahx-Ub-VS probe labelling,PSMD7,-0.143
same,log2 ratio of Biotin-Ahx-Ub-VS probe labelling,UCHL1,-1.89 (active)
same,log2 ratio of Biotin-Ahx-Ub-VS probe labelling,UCHL3,-0.609
same,log2 ratio of Biotin-Ahx-Ub-VS probe labelling,UCHL5,-1.18 (active)
same,log2 ratio of Biotin-Ahx-Ub-VS probe labelling,USP10,-0.141
same,log2 ratio of Biotin-Ahx-Ub-VS probe labelling,USP15,-1.26 (active)
same,log2 ratio of Biotin-Ahx-Ub-VS probe labelling,USP16,0.0892
